Some test systems named below: SK-MEL-2 melanoma; SN12C renal; UO-31 renal; TK-10 renal; ACHN renal; CAKI-1 renal; A498 renal; CCRF-CEM leukemia; MOLT-4 leukemia; SR leukemia; OVCAR-8 ovarian; OVCAR-5 ovarian; OVCAR-4 ovarian; SK-OV-3 ovarian; IGROV1 ovarian; HS 578T breast; NCI/ADR-RES ovarian; RPMI-8226 leukemia; OVCAR-3 ovarian.
Assay in all cases: NCI-60 one-dose screen, 48 h (100 = growth as untreated, 0 = no growth, -100 = all killed)
What all share (conditions): 10 µM unless noted

Each structure is given as a SMILES string. Compounds without any hit were thinned out: in the full panel of roughly 83,000, 20% have a hit.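 For each line, cells grew in 96-well plates with the test compound present at a single concentration for 48 hours.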 Unmarked numbers belong to inactive results. Calls of active or inactive are those of the source. How the source made its calls: active means growth percent below 10; inactive means the rest.

In PubChem BioAssay (NCI) one finds growth data, which are given here for nine compounds.

As to `Cc1cc(C)on1`, the growth in the assay on SK-MEL-2 melanoma was 99.6%; in the assay on SN12C renal it was 99.6%; in the assay on UO-31 renal, 84.5%; with TK-10 renal it was 103%; in the assay with ACHN renal, 104%; with CAKI-1 renal it was 98.4%. For the same compound, the growth is 121% in the assay with A498 renal; 96% in the assay on CCRF-CEM leukemia; 92.3% with MOLT-4 leukemia; 70.8% in the assay with SR leukemia; 92.4% in the assay with OVCAR-8 ovarian; 116% with OVCAR-5 ovarian. For the same compound, the growth with OVCAR-4 ovarian was 98%; in the assay on SK-OV-3 ovarian, 111%; in the assay on IGROV1 ovarian, 110%; with HS 578T breast, 102%; in the assay with NCI/ADR-RES ovarian, 109%.
Turning to `Cc1cc(Cl)nc(N(CCCNc2ccnc3cc(Cl)ccc23)Cc2ccccn2)n1`, the growth in the assay on SK-MEL-2 melanoma was 64.2%; in the assay on SN12C renal it was 52.6%; in the assay with UO-31 renal it was 27.2%; in the assay with TK-10 renal it was 66.1%; in the assay on ACHN renal, 54.2%; with CAKI-1 renal, 48.5%. For the same compound, the growth with A498 renal was 30.4%; with CCRF-CEM leukemia, 36.1%; with RPMI-8226 leukemia it was 1.09% (active); in the assay on OVCAR-8 ovarian, 33.8%; in the assay with OVCAR-5 ovarian it was 56%; with OVCAR-4 ovarian it was 41.4%. Also, the growth with SK-OV-3 ovarian was 65%; with IGROV1 ovarian it was 44.1%; with OVCAR-3 ovarian, 62.8%; with HS 578T breast, 78.6%; with NCI/ADR-RES ovarian, 32.2%.
On to `COc1ccc(Oc2nc(Nc3ccc(N4CCCCC4)nc3)ncc2NC(=O)c2cc(OC)cc(OC)c2)cc1`, for which the growth in the assay on SK-MEL-2 melanoma is 41.2%; in the assay with SN12C renal, 53.2%; with UO-31 renal, 33.3%; in the assay on TK-10 renal it was 75.5%; in the assay on ACHN renal, 28.8%; in the assay on CAKI-1 renal, 41.8%. In addition, the growth with A498 renal is 39.1%; in the assay on CCRF-CEM leukemia, 20%; in the assay on RPMI-8226 leukemia, 24.4%; in the assay with OVCAR-8 ovarian it was 57%; in the assay on OVCAR-5 ovarian, 76.7%; in the assay on OVCAR-4 ovarian, 56.7%. For the same compound, the growth was 57.6% in the assay with SK-OV-3 ovarian; 58.3% with IGROV1 ovarian; 6.75% (active) in the assay with OVCAR-3 ovarian; 44.6% in the assay on HS 578T breast; 26.1% in the assay on NCI/ADR-RES ovarian.
For `COc1cc(NC(=O)c2cccc(-c3cc(=O)c4c(O)c(OC)c(OC)cc4o3)c2)cc(OC)c1OC`, the growth is 69.6% in the assay with SK-MEL-2 melanoma; 63% with SN12C renal; 34.3% in the assay with UO-31 renal; 74.8% with TK-10 renal; 16.3% in the assay with ACHN renal; 62.5% in the assay on CAKI-1 renal. In addition, the growth in the assay on A498 renal is 80.1%; in the assay on CCRF-CEM leukemia, 58.1%; in the assay with MOLT-4 leukemia, 72.8%; in the assay with SR leukemia, 54.4%; with RPMI-8226 leukemia, 27%; with OVCAR-8 ovarian, 23.1%. Also, the growth was 77.4% with OVCAR-5 ovarian; 58.6% in the assay on OVCAR-4 ovarian; 70.4% with IGROV1 ovarian; 23.8% in the assay on OVCAR-3 ovarian; -3.91% (active) in the assay with HS 578T breast; 49.4% in the assay on NCI/ADR-RES ovarian.
For the compound `COc1ccc(-n2ncn(CCCCCCn3cnn(-c4ccc(OC)cc4)c3=O)c2=O)cc1`, the growth in the assay on SK-MEL-2 melanoma is 89.5%; with SN12C renal, 90.6%; in the assay with UO-31 renal, 72.5%; with TK-10 renal, 118%; with ACHN renal, 87.5%; in the assay on CAKI-1 renal it was 87.4%. In addition, the growth was 101% in the assay with A498 renal; 87.8% in the assay on CCRF-CEM leukemia; 78.3% with RPMI-8226 leukemia; 95.2% in the assay on OVCAR-8 ovarian; 101% in the assay with OVCAR-5 ovarian; 84.5% in the assay on OVCAR-4 ovarian. Besides, the growth is 99.5% with SK-OV-3 ovarian; 90.6% in the assay on IGROV1 ovarian; 98.4% with OVCAR-3 ovarian; 93.9% with HS 578T breast; 89% in the assay with NCI/ADR-RES ovarian.
Turning to `CN(C)CN1CCN(c2ccc3nc(-c4ccc5nc(-c6ccc(C(F)(F)F)cc6)[nH]c5c4)[nH]c3c2)CC1`, the growth in the assay on SK-MEL-2 melanoma is 52%; in the assay with SN12C renal, 64.4%; with UO-31 renal it was 131%; in the assay on TK-10 renal, 130%; in the assay with ACHN renal it was 79.3%; with CAKI-1 renal, 73.6%. The growth with CCRF-CEM leukemia is 38.6%; in the assay with MOLT-4 leukemia, 44.2%; in the assay on SR leukemia, 17.7%; in the assay with RPMI-8226 leukemia, 19.1%; in the assay on OVCAR-8 ovarian, 53%; with OVCAR-5 ovarian it was 114%. The growth with OVCAR-4 ovarian is -4.77% (active); with OVCAR-3 ovarian, 89.7%; with HS 578T breast, 52.8%; in the assay with NCI/ADR-RES ovarian, 97.9%.
Take `COc1cc(NC(=O)c2cccc(-c3cc(=O)c4c(OC)c(OC)c(OC)cc4o3)c2)cc(OC)c1OC`: the growth in the assay on SK-MEL-2 melanoma is 41.7%; in the assay with SN12C renal, 45.9%; in the assay with UO-31 renal it was 20.9%; in the assay on TK-10 renal, 69.4%; in the assay on ACHN renal, 56.7%; in the assay with CAKI-1 renal, 40.6%. Moreover, the growth in the assay on A498 renal was 57.4%; with CCRF-CEM leukemia it was 31.3%; with MOLT-4 leukemia it was 10.4%; in the assay with SR leukemia, 29.8%; in the assay on RPMI-8226 leukemia, 0.302% (active); in the assay with OVCAR-8 ovarian it was 30.9%. The growth was 86% in the assay with OVCAR-5 ovarian; 74.8% in the assay on OVCAR-4 ovarian; 51.8% in the assay with IGROV1 ovarian; 40.8% with OVCAR-3 ovarian; 9.2% (active) in the assay with HS 578T breast; 51.1% in the assay with NCI/ADR-RES ovarian.
Consider `COc1cc2c(c(OC)c1OC)C(=O)/C(=C/c1cc(C)c(O)c(C)c1)S2`, for which the growth with SK-MEL-2 melanoma is 43.6%; with SN12C renal, 45.6%; in the assay with UO-31 renal, 33%; with TK-10 renal, 59.2%; with ACHN renal it was 45.8%; with CAKI-1 renal, 26.3%. Further, the growth in the assay with CCRF-CEM leukemia was 25%; in the assay with MOLT-4 leukemia, 33.9%; in the assay with SR leukemia it was 33.8%; in the assay on RPMI-8226 leukemia, 21.8%; with OVCAR-8 ovarian, 41.5%; in the assay with OVCAR-5 ovarian, 65.2%. In addition, the growth with OVCAR-4 ovarian was 51.8%; in the assay with IGROV1 ovarian it was 45.7%; in the assay on OVCAR-3 ovarian, 8.16% (active); with HS 578T breast it was 29.4%; in the assay with NCI/ADR-RES ovarian it was 14.1%.
Turning to `C(=C\c1nc2ccccc2[nH]1)/c1nc2ccccc2[nH]1`, the growth was 107% in the assay with SK-MEL-2 melanoma; 100% with SN12C renal; 81.8% in the assay with UO-31 renal; 143% with TK-10 renal; 93.3% in the assay on ACHN renal; 96.6% in the assay with CAKI-1 renal. Further, the growth was 83.7% in the assay on A498 renal; 93.5% in the assay on CCRF-CEM leukemia; 80.4% with MOLT-4 leukemia; 93.3% in the assay with SR leukemia; 89.9% with RPMI-8226 leukemia; 97.6% with OVCAR-8 ovarian. In addition, the growth is 111% in the assay on OVCAR-5 ovarian; 97.1% in the assay on OVCAR-4 ovarian; 98.4% in the assay on SK-OV-3 ovarian; 93.1% in the assay with IGROV1 ovarian; 109% in the assay with OVCAR-3 ovarian; 100% with HS 578T breast. For the same compound, the growth with NCI/ADR-RES ovarian is 94.3%.
